HepG2 viability = HepG2 cytotoxicity, counter-screen for TGF-b inhibitors; HepG2 CAGA-GFP viability, ATP luminescence, 18 h; Potency, µM (doses to about 46.1 µM), for the others: top-dose activity change, negative = cytotoxicity, usual class: cytotoxic; 410,000 compounds, 0.76% hits
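CellTiter-Glo luminescence gave cytotoxicity after 18 hours at 37 degrees C. The cells were HepG2 CAGA-GFP in 1% FBS DMEM, stimulated with 500 pg/mL TGF-beta after compound addition. %Activity was normalised to no-cell wells (complete cell-killing) and DMSO (no toxicity), and curves were fitted and classified.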
TDP1 cell noCPT = qHTS for Inhibitors of human tyrosyl-DNA phosphodiesterase 1 (TDP1): qHTS in cells in absence of CPT; 420,000 compounds, 15% hits; Potency, µM (series often up to 46.2 µM), without a hit: at the highest dose activity change, negative = growth inhibition, most hits filed as inhibitors; DT40 Tdp1-/- hTDP1 cells, no CPT, ATP luminescence, 48 h; also: % is scaled to controls: 0 for no effect and ±100 for the full control effect; nearly all actives have a fitted effect of over 55% in size
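Camptothecin absent (DMSO only). Human TDP1-complemented DT40 knockout cells, 400 cells/well, 37 °C for minimum 48 hr; ATP measured via CellTiter-Glo, 30 min dark incubation, luminescence.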
HT1080-NT tox = kills 2HG-producing HT-1080-NT fibrosarcoma cells | HT-1080-NT fibrosarcoma viability, CellTiter-Glo ATP luminescence, 48 h | Potency, µM (highest dose often 46.1 µM), without a hit: at the top dose activity, negative = less viability, usual class: cytotoxic | AID 686970 | 360,000 compounds, 1.6% hits;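 also: NT is the 2HG producing partner of a matched IDH1 knockdown line; 0% = DMSO-treated cells and -100% = media-only wells without cells; nearly all actives have a fitted effect of over 55% in size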
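Luminescent CellTiter-Glo readout after 48 hours of compound exposure at 37 degrees C defined viability of HT-1080-NT cells. Activity was normalized to DMSO wells and cell-free media wells; concentration-response curves were fitted and assigned curve classes.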
DT40 TDP1 CPT = growth inhibition of DT40 Tdp1-/-;hTDP1 cells with camptothecin (screen for TDP1 inhibitors); chicken DT40 Tdp1-/-;hTDP1 cells + 20 nM CPT, ATP luminescence, 48 h; Potency, µM (series often up to 46.2 µM), for the others: at the highest dose activity change, negative = growth inhibition, actives largely listed as inhibitors; 420,000 compounds, 12% hits; also: % is scaled to controls: 0 for no effect and ±100 for the full control effect; nearly all actives have a fitted effect of over 55% in size
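Chicken DT40 Tdp1-/- cells complemented with human TDP1, 400 cells/well, exposed to compounds plus 20 nM camptothecin for at least 48 h at 37 C; viability read as ATP content by CellTiter-Glo luminescence.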
TGFb inhibitor = blocks TGF-b signaling | HepG2 CAGA-GFP TGF-b/SMAD3 reporter, GFP fluorescence, 18 h; TGF-beta stimulated, 500 pg/mL final | Potency, µM (series often up to 46.1 µM), without a hit: at the highest dose activity, negative = inhibition, actives largely listed as inhibitors | 410,000 compounds, 1.2% hits | AID 588855; also: % is scaled to controls: 0 for no effect and ±100 for the full control effect; nearly all actives have a fitted effect of over 65% in size
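HEPG2 CAGA-GFP cells (1000/well, DMEM with 1% FBS) were pre-incubated 2 h at 37 degrees C, given compound by pin tool, then stimulated with TGF-beta at 500 pg/mL final for 18 h before per-cell GFP fluorescence imaging.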
HT1080 IDH1KD tx = HT-1080 IDH1 knockdown cell toxicity (counter line). HT-1080 IDH1 knockdown viability, ATP luminescence, 48 h. Potency, µM (highest dose often 46.1 µM), inactives show at the highest dose activity, negative = toxicity, most hits filed as cytotoxic. 360,000 compounds, 2% hits;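 also: 0% = DMSO wells and -100% = cell-free medium wells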
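Cytotoxicity counter-line: IDH1KD HT-1080, 48 h, CellTiter-Glo. Curves classed by r2, magnitude and activity.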
* = called active by the depositor; ? = inconclusive; / = no result given. Rows were chosen to be rich in hits. Some 17% of all compounds tested hit in one or more screens of this group. Calls follow the shape of the dose curve; as a rule, active = well fitted curve in the direction sought with a large enough effect; inconclusive = small, poorly fitted or top-dose-only effect, or another doubt; inactive = no such curve, though single readings can be large; an effect the other way counts as inactive or inconclusive. Potency is read from the fitted curve at half-maximal effect.

SMILES | HepG2 viability | TDP1 cell noCPT | HT1080-NT tox | DT40 TDP1 CPT | TGFb inhibitor | HT1080 IDH1KD tx
O=C(NCc1ccccc1F)c1sc2ncccc2c1-n1cccc1 | -37% | ? | / | 23µM* | -8% | /
O=C1c2[nH]nc(-c3ccccc3O)c2C(c2cccc(OCc3ccccc3)c2)N1CCCO (configuration not stated) | -102% | ? | / | ? | 10µM* | /
CC1(C(=O)NS(=O)(=O)c2ccc3c(c2)CCO3)CCN1C(=O)C1(c2ccc(Cl)cc2)CCC1 (configuration not stated) | 4% | -13% | 1% | ? | -1% | 17%
Cc1cc(C)cc(NC(=O)Cn2c(C(F)(F)F)nc3ccccc32)c1 | -1% | -22% | / | -24% | 11% | /
Cc1ccc(-n2nc3c(c2NC(=O)CC(C)C)CS(=O)(=O)C3)cc1 | 1% | -6% | -2% | 2% | 13% | -1%
CC1CCN2c3ccccc3CC3(C(=O)OC(C)(C)OC3=O)C2C1 (configuration not stated) | 2% | 10µM* | / | ? | ? | /
CCOC(=O)C1=CCN(S(=O)(=O)c2ccccc2Br)C1c1cccc(F)c1 (configuration not stated) | -18% | ? | -27% | ? | ? | -29%
Cc1cccc(Cn2c(=O)c3c(nc4n3CCN4Cc3ccco3)n(C)c2=O)c1 | 1% | 21µM* | -1% | 21µM* | 1% | -15%
COc1ccc(N2CCN(C(=O)CSc3nnc(C4CC4)n3C3CC3)CC2)cc1 | -31% | -6% | 8% | -16% | 1% | 8%
O=C(c1cc2ccccc2oc1=O)N(Cc1ccco1)Cc1cccs1 | -31% | ? | 6% | 21µM* | 3% | 1%
C[C@H]1Oc2ccccc2C(=O)C1C(=O)c1ccccc1 (some centres not stated) | -27% | -23% | 0% | 0% | 12% | -9%
CCCNC(=O)Cn1c(-c2ccc(F)cc2)cc(C(=O)OCC)c1C | -14% | 1% | 24% | ? | -18% | 10%
Cc1ccc(C(=O)c2cn(Cc3ccccc3)c3cc4c(cc3c2=O)OCCO4)cc1 | -56% | ? | / | 21µM* | ? | /
CCOC(=O)N1CCN(C(=O)CN(C2CCCCC2)S(=O)(=O)c2ccc(C)cc2)CC1 | -3% | ? | 16% | ? | 9% | 20%
COc1ccc(NC(=O)c2cccc(Oc3ccc([N+](=O)[O-])cc3Cl)c2)cc1 | 3% | 4.6µM* | ? | 5.8µM* | ? | ?
COc1cccc(CNC(=O)c2c(OC)cc(=O)n3c2CCN(C(=O)C2CC=CCC2)CC3)c1 (configuration not stated) | / | -13% | / | -9% | / | /
CCOc1ccccc1C(=O)Nc1cc2c(cc1N1CCCC1)n(CC)c(=O)n2CC | -58% | 4.6µM* | -3% | 4.6µM* | ? | -25%
CCN(Cc1ccccc1)CC(O)COC(c1ccc(OC)cc1)c1ccc(OC)cc1 (configuration not stated) | -75% | 21µM* | ? | 21µM* | ? | -22%
Cc1ccc(S(=O)(=O)N2CCN(C(=O)CN3C(=O)c4ccccc4C3=O)CC2)c(C)c1 | -6% | -3% | -4% | -17% | 4% | -3%
COc1cccc(CNS(=O)(=O)c2ccc3c(c2)CC(C)N3C(=O)C2CC2)c1 (configuration not stated) | -12% | 10µM* | ? | 21µM* | ? | -21%
Cc1ccc(-n2c(CCc3ccccc3)nnc2SCC(=O)NCc2ccccc2)cc1C | -29% | 23µM* | -3% | ? | ? | -2%
CCCCNc1ncnc2oc(-c3ccco3)c(-c3ccco3)c12 | -27% | 6.3µM* | / | 6.3µM* | ? | /
CCOC(=O)N1CCC(N(CCOC)C(=O)Nc2ccc(Cl)c(Cl)c2)CC1 | -35% | 10µM* | 5% | 18µM* | -14% | -27%
